Values joined by “and” are separate entries in the source; they are usually repeats but may differ in a detail not shown here. Identical values can stand only once. This is part of a sample that, as a whole, favours compounds with a hit. Of some 79,000 tested, about 15% had one in any assay. Values without a mark were called inactive. Active and inactive are the calls of the source. Cut-off read from the data, not from the text of the source: active = growth inhibition above about 70%; inactive = the rest.
Assay: NCI Yeast Anticancer Drug Screen. Data for the cln2 rad14 strain (AID 165);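 note: 0% = growth equal to vehicle treated cultures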
Conditions: S. cerevisiae cln2 rad14 strain, at 5.0 µM (retest, dose inferred, filed as 0.5), stronger effect = higher value
Outline: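 Yeast strain cln2 rad14, bearing defects in cell cycle control and DNA repair, serves as the test system; values reflect growth inhibition compared with vehicle.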

Compound	growth inhibition
COc1ccc(/C=C2\CCc3ccccc3C2=O)cc1OC	23%
CC(C)c1ccc(O)c(=O)cc1	6% and 5% and -1%
O=Cc1ccccc1B(O)O	-52%
OCC(O)C(O)C(O)C(O)c1nc2ccccc2[nH]1 (stereo unspecified)	0% and 2%
CC(=O)CC[N+](C)(C)C	25%
O=C(O)[C@H]1[C@@H](C2CCCCC2)O[C@@H](C2CCCCC2)O[C@H]1C(F)(F)F	-11%
CN(NC(=O)/C(=C/C=C/c1ccccc1)NC(=O)c1ccccc1)C1=C(Cl)C(=O)[N+](c2ccccc2)=CC1	30%
CCCCOc1ccc(Nc2c3ccccc3nc3ccccc23)cc1	10%
N#C/C(=C1C=C/C(=N\O)C(Cl)=C\1)c1ccccc1	12%
COc1cccc2c1C(=O)c1c(O)c3c(c(O)c1C2=O)CC(O)(C(=O)CO)CC3OC1CC(N)C(O)C(C)O1 (stereo unspecified)	2% and 8% and 23%
COc1ccc(C(=O)OCCc2ccccc2)cc1	-1%
Cc1c2ccncc2c(C)c2c1oc1ccccc12	31%
CCCC#CCOC(=O)c1cc([N+](=O)[O-])cc([N+](=O)[O-])c1	23%
Nc1nc(Nc2ccccc2)nc(Nc2ccccc2)n1	-4%
COc1ccc(/C=C2\S/C(=N/Nc3nc(-c4ccccc4)cs3)NC2=O)cc1OC	11%
CCCCCCCCCCCC[N+](C)(C)Cc1ccccc1 (tested in a mixture with another compound)	66% and 58% and 61%
CC(O)CN1C(=O)c2cccc3cc([N+](=O)[O-])cc(c23)C1=O (stereo unspecified)	5%
Cc1cc(SC#N)ccc1O	-1% and 26% and -3%

Compound	growth inhibition
Cn1c(COc2ccc(/C=N/NC(=O)CCC(=O)N/N=C/c3ccc(OCc4c[n+]5ccccc5n4C)cc3)cc2)c[n+]2ccccc12	-8%
COC1=C(N=[N+]=[N-])C(=O)c2ncccc2C1=O	24%
CCN(CC)c1ccc(N=Nc2cc(S(=O)(=O)O)ccc2O)c(O)c1	32%
O=C1C(C(O)(C(F)(F)F)C(F)(F)F)CCC1C(O)(C(F)(F)F)C(F)(F)F (stereo unspecified)	83% (active)
COc1nc(N)c(N=CC(OC(C)=O)C(OC(C)=O)C(COC(C)=O)OC(C)=O)c(=O)n1C (stereo unspecified)	-6% and 1% and 6%
CN(C)CCNC(=O)c1cccc2nc3c(ccc4ccccc43)nc12	4%
O=S(=O)(CCC[C@H]1[C@@H](CCOCc2ccccc2)C2CCCN1O2)c1ccccc1 (stereo partly specified)	-7%
CCC(C)/C(C)=N/NC(N)=O (stereo unspecified)	5%
Nc1c([N+](=O)[O-])cc2c3c(cccc13)CC2	-16%
CC1=Cc2ccc(C)cc2C(=O)C1=O	0%
C=Cc1c(C)c(O)cc2c1-c1ccc(O)c(C)c1CC2	12%
NCC(O)CSCc1ccc(Cl)cc1 (stereo unspecified)	-7%
C[n+]1c(-c2ccc(NC(=O)c3ccc(C(=O)Nc4ccc(-c5cn6ccccc6[n+]5C)cc4)cc3)cc2)cn2ccccc21	32%
Nc1ccccc1SSc1ccccc1N	17% and 4% and 13%
CCCCCCCCCCCC[N+](C)(C)C	3% and -1% and 2%
CNC(=O)OCc1c(COC(=O)NC)c(C)n(-c2ccc(Cl)c(Cl)c2)c1C	7%
[O-]c1c2cc(-[n+]3c(-c4ccccc4)cc(-c4ccccc4)cc3-c3ccccc3)cc1COCCOCCOCCOCCOC2	-31%
C[Si](C)(C)Cc1ccccc1C(=O)O	33%

Source: PubChem BioAssay (NCI)
